# Measured values published in PubChem BioAssay AID1510 (The Scripps Research Institute Molecular Screening Center, 2009).
# Out of some 220,000 compounds screened, about 570 (0.26%) were called active. Shown is part of a subset that was picked to be rich in actives. Values without a mark were called inactive. Rule as the data show it: active = inhibition above about 29%; inactive = the rest.
# Target: Sphingosine 1-phosphate receptor 4 (Homo sapiens) (UniProt O95977)
# Assay: S1P4 receptor antagonists, primary screen, cell-based (AID 1510);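 also: 0% = wells stimulated with agonist and 100% = vehicle wells without agonist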
# Details: S1P4-expressing cells, antagonist mode, reporter read-out; at 4.98 µM; stronger effect = higher value
# Sphingosine 1-phosphate receptor 4 (Homo sapiens), sequence (O95977 whole entry, looked up): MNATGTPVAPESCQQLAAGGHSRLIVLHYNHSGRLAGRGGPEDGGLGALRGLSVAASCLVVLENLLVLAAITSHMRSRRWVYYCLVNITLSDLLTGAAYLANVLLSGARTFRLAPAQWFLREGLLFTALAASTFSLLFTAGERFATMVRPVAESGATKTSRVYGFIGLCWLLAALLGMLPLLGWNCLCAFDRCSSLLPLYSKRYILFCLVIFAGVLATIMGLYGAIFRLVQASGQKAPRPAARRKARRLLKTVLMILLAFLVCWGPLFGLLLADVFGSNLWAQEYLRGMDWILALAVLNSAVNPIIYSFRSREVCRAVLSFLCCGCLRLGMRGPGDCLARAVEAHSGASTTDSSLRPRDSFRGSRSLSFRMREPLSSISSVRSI
row,Compound,inhibition
1,O=C(COC(=O)Cc1ccccc1)Nc1ccc(F)cc1,-14%
2,CN(C)CC1Oc2ccccc2OC1(O)c1ccccc1 (stereo not given),66% (active)
3,Cc1ccc(-c2nn(CCC#N)cc2C(=O)O)cc1C,-15.8%
4,COP(=O)(NS(=O)(=O)c1ccccc1)OC,-0.89%
5,CN1CCN(Cc2ccc(OC(F)(F)F)cc2)CC1,-5.02%
